# Assay results taken from PubChem BioAssay AID1745850 (National Center for Advancing Translational Sciences (NCATS), 2022).
# Screen size: about 2,100 compounds; about 260 (12%) were called active. About 58% were inconclusive and are not listed. Calls come from the whole dose curve; as a rule, active = well fitted cell-killing curve with a large enough effect; inconclusive = small, poorly fitted or top-dose-only effect, or effect the other way; inactive = flat fitted curve, though single readings scatter. This is one part of the list. Where a call stands in place of a potency, no number is given.
# Assay: Viability Counterscreen for Confirmatory qHTS for Inhibitors of ATXN expression; note: nearly all actives have a fitted effect of over 50% in size
# Details: HEK-293 ATXN2-luc cells viability, CellTiter-Fluor, 24 h
# Outline: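 Cells with an ATXN2-luciferase reporter were dosed in a dilution series for 24 h at 37 degrees C. Viability was read first with Gly-Phe-AFC at 25 uM final (fluorescence, ex 405/em 540), then SteadyGlo luminescence. Medium-only wells defined 100% inhibition.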
# Potency is the fitted concentration of half-maximal effect.
row,Structure (SMILES),Potency
1,Nc1ccn([C@@H]2O[C@H](CO)[C@@H](O)[C@@H]2O)c(=O)n1,inactive
2,O=C(NCc1ccccc1Cl)C1CCCN(C(=O)Nc2ccc(F)cc2)C1 (configuration not stated),inactive
3,CNc1nc2c(N)ncnc2n1[C@H]1O[C@@H](CO)[C@H](O)[C@@H]1O,inactive
4,O=C(CCCN1C(=O)S/C(=C\c2ccccc2)C1=O)NNC(=O)c1ccccc1O,inactive
5,OCCN1CCN(C(=S)c2ccc(-c3ccccc3)cc2)CC1,inactive
6,Clc1c(Cl)c(Cl)c2n[nH]nc2c1Cl,inactive
7,COc1cccc(NC(=O)/C=C/c2ccc(S(=O)(=O)N3CCOCC3)cc2)c1,inactive
8,Cn1cccc1/C=N/N1CCN(Cc2ccccc2Cl)CC1,inactive
9,CN1C/C(=C/c2cccnc2)C(=O)/C(=C/c2cccnc2)C1,inactive
10,O=C(CCN1CCN(c2ccccc2)CC1)N/N=C/c1ccccc1O,inactive
11,COc1ccc(-c2sc3ccc(OC)cc3c2-c2ccc(O)cc2)cc1,inactive
12,O=C(C1CC(=O)N(c2ccc3c(c2)OCCO3)C1)N1CCN(c2ccccc2)CC1 (configuration not stated),inactive
13,CCCC(=O)Nc1c(C(=O)OCC)[nH]c2ccccc12,inactive
14,COc1cnc(-c2ccccn2)nc1NC(C)C,10 µM (active)
15,N#Cc1ccccc1NC(=O)C1SC(=Nc2ccccc2)C(C(=O)Nc2ccc(Cl)cc2)=C1N (configuration not stated),inactive
16,COc1ccc(N=Cc2cc3c(cc2O)OC(N)=C(C#N)C3c2ccccc2)cc1 (configuration not stated),inactive
17,COc1ccc(C(=O)N/N=C/c2ccc(N(C)c3ccccc3)cc2)cc1,inactive
18,CC(C)C(=O)Nc1ccc(C(=O)N/N=C/c2cc(Br)cc(Br)c2O)cc1,28.2 µM (active)
19,CC(C)(C)c1ccc(NC(=O)N2CCCN(c3c(Cl)cncc3Cl)CC2)cc1,inactive
20,CC(C)COCc1ccc(O)c2ncccc12,inactive
21,Cc1cc(Nc2cccc([N+](=O)[O-])c2)n2c(nc3ccccc32)c1C#N,5.01 µM (active)
22,Cc1onc(-c2c(F)cccc2Cl)c1C(=O)Nc1nnc(C(F)(F)F)s1,inactive

row,Structure (SMILES),Potency
1,COc1cc(NC(=O)c2cccc3c(-c4cnn(C)c4)coc23)cc(OC)c1OC,31.6 µM (active)
2,COc1ccc(/C=C/C(=O)c2ccc([N+](=O)[O-])o2)cc1OC,8.91 µM (active)
3,COc1ccc(OC)c(C(=O)/C=C/c2ccccc2C(F)(F)F)c1,inactive
4,CCCCNCCCOc1cccc(Cl)c1Cl,inactive
5,OC(c1ccccn1)(c1ccccn1)c1ccccn1,inactive
6,CN1CCC2(CC1)N=C(c1ccc(F)cc1)C(=S)N2C(=O)c1ccc(C(C)(C)C)cc1,inactive
7,CC1CCCCC1NC(=O)/C(C#N)=C/C=C/c1ccccc1[N+](=O)[O-] (configuration not stated),2.82 µM (active)
8,C/C(=N\NC(=O)c1cccc2ccccc12)c1ccccn1,6.31 µM (active)
9,C/C(=N\NC(=O)C(C)n1nc(C)c([N+](=O)[O-])c1C)c1ccccc1O (configuration not stated),inactive
10,CN(CCc1ccccc1)c1cc2c(c3c1ccn3C)C1CCC2O1 (configuration not stated),inactive
11,O=C(N/N=C/c1ccccc1O)c1cccc(C(F)(F)F)c1,inactive
12,O=C(CSc1nnc(-c2ccccc2)o1)Nc1ccccc1F,inactive
13,Nc1ccc(Oc2ccccc2-c2ccccc2)cc1,inactive
14,CCCC(=O)NC(c1ccc(C(C)C)cc1)c1ccc2cccnc2c1O (configuration not stated),inactive
15,CO[C@@]12[C@@H]3N[C@@H]3CN1C1=C(C(=O)C(N)=C(C)C1=O)[C@@H]2COC(N)=O,inactive
16,O=C(N/N=C/c1ccc([N+](=O)[O-])s1)c1ccccc1Br,22.4 µM (active)
17,Cc1cc2c(N=O)c(NO)ccc2[nH]1,12.6 µM (active)
18,O=C1CN(C(=O)c2c(F)cccc2F)C(c2ccc(F)cc2)c2cc(Br)ccc2N1 (configuration not stated),inactive
19,Cc1cc(C)cc(OCC(=O)NNC(=S)NC(=O)C2CC2)c1,inactive
20,NC(Cc1ccccc1)c1csc(Nc2nccc(C(F)(F)F)n2)n1 (configuration not stated),14.1 µM (active)
21,S=C(NCc1ccc(Cl)cc1Cl)NC1CCCCC1,inactive
22,CCN(Cc1ccccc1)S(=O)(=O)c1ccc(C(=O)Nc2nnc(C3CC3)o2)cc1,inactive

row,Structure (SMILES),Potency
1,CC(=O)c1cccc(NC(=O)c2cccc3c(-c4cccc(C(N)=O)c4)coc23)c1,20 µM (active)
2,Cc1ccc2nc(SCc3ccc([N+](=O)[O-])cc3)[nH]c2c1,inactive
3,O=C(NCC1CCCO1)c1cccc(Oc2ccc([N+](=O)[O-])cc2Cl)c1 (configuration not stated),inactive
4,CCCCCn1c(=O)c2ccccc2n2c(CCl)nnc12,25.1 µM (active)
5,COC(=O)c1c(C)oc2ccc(N(C(=O)c3ccncc3)S(=O)(=O)c3ccc(C)cc3C)cc12,inactive
6,O=[N+]([O-])c1ccc(/C=N/N=C/c2ccc([N+](=O)[O-])o2)o1,7.94 µM (active)
7,CCc1ccc(OCC(=O)N/N=C(\C)c2ccc(O)cc2O)cc1,inactive
8,COc1ccc(-c2cc(C3CCN(c4ccc(C(C)=O)cc4[N+](=O)[O-])CC3)[nH]n2)cc1,28.2 µM (active)
9,COc1ccccc1NS(=O)(=O)c1cccc(C(=O)N/N=C/c2ccc([N+](=O)[O-])o2)c1,15.8 µM (active)
10,Cc1c(CC(=O)NCCCC(=O)O)c(=O)oc2cc3c(cc12)CCC(C)(C)O3,inactive
11,CCC1=C(OC(=O)N(CC)CC)N2C(=O)OC(=NCCc3c[nH]c4ccccc34)[C@]2(Cc2ccccc2)[C@H]2C1=CC[C@H]1C(=O)N(c3ccccc3)C(=O)[C@H]12,inactive
12,COc1ccc(-c2csc(NC(=O)c3ccccc3NS(=O)(=O)c3ccc(F)c(F)c3)n2)cc1,5.62 µM (active)
13,Cc1ccc(C(=O)N2CCN(c3ccc(NC(=S)NC(=O)c4cccs4)cc3)CC2)cc1,inactive
14,O=C(NC(c1ccccc1)c1ccc2ccccc2n1)C1CCN(CCOc2ccc(Cl)cc2Cl)CC1 (configuration not stated),25.1 µM (active)
15,Cc1noc2ncnc(N3CCN(c4cccc(Cl)c4)CC3)c12,inactive
16,O=C1c2cccc3c([N+](=O)[O-])ccc(c23)C(=O)N1c1ccc(Cl)cn1,inactive
17,COC(=O)c1ccsc1NC(=O)CN1CCN(Cc2ccc3c(c2)OCO3)CC1,inactive
18,CCCCC(=O)N(CCOC)c1nnc(-c2ccccc2C)s1,inactive
19,Cc1ccc2c(c1)-c1c(cnn1CC(=O)N1CCCN(Cc3ccccc3F)C1)CO2,inactive
20,CCc1nc2ccccc2c(C(=O)OCC(=O)Nc2cccc(S(=O)(=O)NC3=NCCCCC3)c2)c1C,25.1 µM (active)
21,CCOC(=O)c1ccc(N=c2sc(C(=O)OC)cc(=O)n2-c2ccc(C(=O)OCC)cc2)cc1,inactive
22,COc1cc(C)c(C(=O)CC(=O)c2c(C)cc(OC)cc2C)c(C)c1,inactive

row,Structure (SMILES),Potency
1,Cc1cc(OCc2nc(N)nc(N)c2-c2ccc(Cl)c(Cl)c2)ccc1[N+](=O)[O-],inactive
2,COc1ccc(N2CCN(c3ccnc4cc(Cl)ccc34)CC2)cc1,inactive
3,COc1ccccc1-c1cc2nc(-c3ccccc3)cc(N3CCN(C(=O)c4ccoc4)CC3)n2n1,15.8 µM (active)
4,COc1cc(CNCc2ccncc2)cc(Br)c1OCc1ccccc1F,inactive
5,CCCCn1c(SCC(=O)Nc2cc(C(F)(F)F)cc(C(F)(F)F)c2)nnc1C(CC)N(C)C (configuration not stated),inactive
6,O=C(N/N=C\c1c(O)ccc2ccccc12)c1ccc(Cn2cccn2)o1,inactive
7,O=C(CSc1ccc2ccccc2c1)Nc1nc2ccccc2[nH]1,inactive
8,CCCCn1c(/C=N/Nc2nc3ccccc3[nH]2)nc2ccccc21,inactive
9,CCn1c(COc2ccccc2C)nnc1SCC(=O)N1CCN(c2ccccc2)CC1,inactive
10,O=C(/C=C/c1ccccc1)c1cc(Br)ccc(=O)c1O,22.4 µM (active)
11,CC1(C)COCN1S(=O)(=O)c1ccc(C(=O)Nc2nnc(-c3ccc(Cl)s3)o2)cc1,inactive
12,CC(C)n1c(NCc2cc(Cl)ccc2O)nc2ccccc21,inactive
13,COc1ccc(N2CCN(c3cc(C)nc4ccc(OC)cc34)CC2)cc1,inactive
14,CCC(C)(C)c1ccc(Oc2ccc(N)cc2)cc1,inactive
15,Cc1ccc2[nH]c(O)c(N=NC(=O)C3CC3c3ccccc3)c2c1Br (configuration not stated),inactive
16,Cc1cc(NC(=O)CSc2nccn2-c2cccc(C)c2C)no1,inactive
17,COc1cccc(/C=N/NC(=O)c2cc3c(OC)cccc3[nH]2)c1O,inactive
18,COCCCn1c(N)c(-c2nc3ccccc3n2C)c2nc3ccccc3nc21,inactive
19,O=C(NCc1ccco1)c1ccc(-c2cccc(Cl)c2)o1,inactive
20,C/C(=N\NC(=O)c1ccc(CN2CCc3ccccc3C2)cc1)c1ccccc1O,inactive
21,O=C(N/N=C/c1ccccc1O)/C(=C/c1ccccc1)CCO,inactive
22,Cc1noc(C)c1CSCC(=O)Nc1nc(-c2ccc(F)c(F)c2)cs1,28.2 µM (active)

row,Structure (SMILES),Potency
1,CCn1c2ccccc2c2cc(/C=N/n3cnnc3)ccc21,inactive
2,Oc1c(C(Nc2nccs2)c2ccc(C(F)(F)F)cc2)ccc2cccnc12 (configuration not stated),15.8 µM (active)
3,CCOC(=O)N1CCN(S(=O)(=O)c2ccc(C(=O)NNc3nc4c(C)cc(C)cc4s3)cc2)CC1,inactive
4,CCc1ccc(C(O)c2ncc(-c3cccc(C(F)(F)F)c3)[nH]2)cc1 (configuration not stated),inactive
5,c1cc2c(cc1-c1cnc3n1CCC3)OCCO2,inactive
6,O=C1C=C(Nc2ccccc2O)c2ccccc2C1=O,20 µM (active)
7,CCN(CC)S(=O)(=O)c1ccc(C)c(NC(=S)N2CCN(c3ccccn3)CC2)c1,inactive
8,O=S(=O)([N-]c1nc2ccccc2nc1-[n+]1ccc(Cc2ccccc2)cc1)c1ccc(Br)s1,7.94 µM (active)
9,O=C(Nc1nonc1-c1ccc(Cl)cc1)c1ccccc1,inactive
10,CC1CCN(Cc2c(C(=O)N/N=C/c3cc(Cl)ccc3O)nnn2-c2nonc2N)CC1,inactive
11,O=C(NC(=S)NCc1nc2ccccc2[nH]1)c1ccc(F)cc1,inactive
12,CN(CCOc1ccc(Br)cc1)CC(O)COc1ccc(C#N)cc1 (configuration not stated),inactive
13,Cc1cc2sc3ccc(C#CC4(O)CCCCC4)cc3c(=O)c2cc1C,inactive
14,COc1ccc(N2C3=C(CC4=C2CC(C)(C)CC4=O)C(=O)CC(C)(C)C3)cc1,inactive
15,COc1ccc(OCc2cccc(C(=O)Nn3cc([N+](=O)[O-])cn3)c2)cc1,inactive
16,Cc1ccc(/C=C2\SC(=S)N(CCCC(=O)Nc3ccc(O)cc3)C2=O)cc1,inactive
17,Cc1cc([N+](=O)[O-])nn1Cc1ccc(C(=O)N/N=C/c2ccc(O)cc2O)cc1,10 µM (active)
18,CCOCCn1ccc2c(OCC(=O)Nc3ccc(OC)c(OC)c3)cccc2c1=O,inactive
19,Cc1cccc(N2CCN(C(=O)CNC(=O)Cc3ccccc3)CC2)c1C,inactive
